Experimental data taken from the supplement of paper PMC8007513.
Where a name gives a salt, the structure may show the parent alone. ± gives the standard error. Among all 1,300 compounds or so, about 130 (10%) showed an effect of 50% or more. For the sample, strong results were picked, then their nearest neighbours and some compounds at random.

Tested on: Trichoderma virens ATCC 9645
Assay: growth yield (OD600) with compound + IPBC relative to untreated control; higher = less growth inhibition
Conditions: compound concentration: 100 uM, IPBC concentration: 200 ng/ml
Summary of the method: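 Plates were read for OD600 at 40 h and 72 h after Trichoderma virens ATCC 9645 spores (15,000 spores ml^−1 in potato dextrose broth) were grown at 30 °C with library compounds at 100 μM final, with or without a biocide at 200 ng ml^−1. Growth is stated relative to the control with neither agent, as the mean of duplicate screens.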

Row | Compound | growth yield (40 h) | growth yield (72 h)
1 | CCOC(=O)C1=C(C)NC(C)=C(C(=O)OC)C1c1cccc([N+](=O)[O-])c1 (stereo not given) [Nitrendipine] + CCCCNC(=O)OCC#CI [3-iodo-2-propynyl butylcarbamate (IPBC)] | 79.58 ± 0.48% | 85.7 ± 1.1%
2 | CC1(C)S[C@@H]2[C@H](NC(=O)Cc3ccccc3)C(=O)N2[C@H]1C(=O)O [Benzylpenicillin sodium] + CCCCNC(=O)OCC#CI [3-iodo-2-propynyl butylcarbamate (IPBC)] | 82.1 ± 6.2% | 97.1 ± 6.1%
3 | CC(NC(C)(C)C)C(=O)c1cccc(Cl)c1 (stereo not given) [Bupropion hydrochloride] + CCCCNC(=O)OCC#CI [3-iodo-2-propynyl butylcarbamate (IPBC)] | 92.1 ± 5.4% | 98.5 ± 3%
4 | CC(c1cc2ccccc2s1)N(O)C(N)=O (stereo not given) [Zileuton] + CCCCNC(=O)OCC#CI [3-iodo-2-propynyl butylcarbamate (IPBC)] | 89.1 ± 3.3% | 90.8 ± 2.1%
5 | CC1(C)S[C@@H]2[C@H](NC(=O)Cc3ccccc3)C(=O)N2[C@H]1C(=O)O [Benzathine benzylpenicillin] + CCCCNC(=O)OCC#CI [3-iodo-2-propynyl butylcarbamate (IPBC)] | 102 ± 12% | 98 ± 9.9%
6 | CCC1(c2ccc(N)cc2)CCC(=O)NC1=O (stereo not given) [Glutethimide, para-amino] + CCCCNC(=O)OCC#CI [3-iodo-2-propynyl butylcarbamate (IPBC)] | 111 ± 4.1% | 112 ± 4.5%
7 | O=C(O)/C=C/c1ccc(Cn2ccnc2)cc1 [Ozagrel hydrochloride] + CCCCNC(=O)OCC#CI [3-iodo-2-propynyl butylcarbamate (IPBC)] | 105 ± 12% | 103 ± 8.7%
8 | Nc1ncnc2c1ncn2C1OC(COP(=O)(O)O)C(O)C1O (stereo not given) [Adenosine 5'-monophosphate monohydrate] + CCCCNC(=O)OCC#CI [3-iodo-2-propynyl butylcarbamate (IPBC)] | 79.4 ± 1.3% | 91.2 ± 1.1%
9 | Clc1ccc(COC(Cn2ccnc2)c2ccc(Cl)cc2Cl)cc1 (stereo not given) [Econazole nitrate] + CCCCNC(=O)OCC#CI [3-iodo-2-propynyl butylcarbamate (IPBC)] | 3.18 ± 0.32% | 2.73 ± 0.42%
10 | COC(=O)C1=C(C)NC(C)=C(C(=O)OCC(C)C)C1c1ccccc1[N+](=O)[O-] (stereo not given) [Nisoldipine] + CCCCNC(=O)OCC#CI [3-iodo-2-propynyl butylcarbamate (IPBC)] | 41.3 ± 8.3% | 34.71 ± 0.1%
11 | CCN(C(C)=O)c1cccc(-c2ccnc3c(C#N)cnn23)c1 [Zaleplon] + CCCCNC(=O)OCC#CI [3-iodo-2-propynyl butylcarbamate (IPBC)] | 81.009 ± 1e-14% | 88.94 ± 0.42%
12 | COC(=O)C1=C(C)NC(C)=C(C(=O)OCCN(C)Cc2ccccc2)C1c1cccc([N+](=O)[O-])c1 (stereo not given) [Nicardipine hydrochloride] + CCCCNC(=O)OCC#CI [3-iodo-2-propynyl butylcarbamate (IPBC)] | 73.1 ± 1.6% | 94.7 ± 2.2%
13 | CCCCc1nc(Cl)c(CO)n1Cc1ccc(-c2ccccc2-c2nnn[nH]2)cc1 [Losartan] + CCCCNC(=O)OCC#CI [3-iodo-2-propynyl butylcarbamate (IPBC)] | 98.3 ± 6.2% | 96.7 ± 5.7%
14 | Clc1ccc(C(Cn2ccnc2)OCc2c(Cl)cccc2Cl)c(Cl)c1 (stereo not given) [Isoconazole] + CCCCNC(=O)OCC#CI [3-iodo-2-propynyl butylcarbamate (IPBC)] | 4.13 ± 0.64% | 2.83 ± 0.32%
15 | NCC(O)c1ccc(O)cc1 (racemic) [(+,-)-Octopamine hydrochloride] + CCCCNC(=O)OCC#CI [3-iodo-2-propynyl butylcarbamate (IPBC)] | 97.4 ± 12% | 95 ± 4.6%
16 | O=[N+]([O-])O[C@@H]1CO[C@H]2[C@@H]1OC[C@@H]2O [Isosorbide mononitrate] + CCCCNC(=O)OCC#CI [3-iodo-2-propynyl butylcarbamate (IPBC)] | 88.2 ± 4% | 91.3 ± 4.1%
17 | CCCCc1ncc(/C=C(\Cc2cccs2)C(=O)O)n1Cc1ccc(C(=O)O)cc1 [Eprosartan mesylate] + CCCCNC(=O)OCC#CI [3-iodo-2-propynyl butylcarbamate (IPBC)] | 112 ± 9.7% | 109 ± 4.1%
18 | CCN1CCC[C@H]1CNC(=O)c1c(OC)ccc(Br)c1OC [Remoxipride Hydrochloride] + CCCCNC(=O)OCC#CI [3-iodo-2-propynyl butylcarbamate (IPBC)] | 101 ± 3.5% | 99 ± 1.5%
19 | C[N+]1(C)CCCC(OC(=O)C(O)(c2ccccc2)c2ccccc2)C1 (stereo not given) [Mepenzolate bromide] + CCCCNC(=O)OCC#CI [3-iodo-2-propynyl butylcarbamate (IPBC)] | 83.2% | 85.7 ± 0.94%
20 | NCCCCCC(=O)O [Aminocaproic acid] + CCCCNC(=O)OCC#CI [3-iodo-2-propynyl butylcarbamate (IPBC)] | 103 ± 13% | 98.9 ± 6.8%

Row | Compound | growth yield (40 h) | growth yield (72 h)
21 | CC(=O)N(CC(O)CO)c1c(I)c(C(=O)NCC(O)CO)c(I)c(C(=O)NCC(O)CO)c1I (stereo not given) [Iohexol] + CCCCNC(=O)OCC#CI [3-iodo-2-propynyl butylcarbamate (IPBC)] | 91.2 ± 8.3% | 93.7 ± 5.6%
22 | Clc1ccc(CO/N=C(\Cn2ccnc2)c2ccc(Cl)cc2Cl)c(Cl)c1 [Oxiconazole Nitrate] + CCCCNC(=O)OCC#CI [3-iodo-2-propynyl butylcarbamate (IPBC)] | 3.49 ± 0.32% | 2.1 ± 0.21%
23 | NS(=O)(=O)c1cc2c(cc1Cl)NC(CC1CCCC1)NS2(=O)=O (stereo not given) [Cyclopenthiazide] + CCCCNC(=O)OCC#CI [3-iodo-2-propynyl butylcarbamate (IPBC)] | 88.8 ± 1.4% | 98.48 ± 0.32%
24 | C=CCOC(Cn1ccnc1)c1ccc(Cl)cc1Cl (stereo not given) [Enilconazole] + CCCCNC(=O)OCC#CI [3-iodo-2-propynyl butylcarbamate (IPBC)] | 3.34 ± 0.16% | 2.94 ± 0.21%
25 | CCOC(=O)C1=C(C)NC(C)=C(C(=O)OC)C1c1cccc(Cl)c1Cl (stereo not given) [Felodipine] + CCCCNC(=O)OCC#CI [3-iodo-2-propynyl butylcarbamate (IPBC)] | 77.5 ± 8.3% | 92.9 ± 1.9%
26 | COCCOC(=O)C1=C(C)NC(C)=C(C(=O)OC(C)C)C1c1cccc([N+](=O)[O-])c1 (stereo not given) [Nimodipine] + CCCCNC(=O)OCC#CI [3-iodo-2-propynyl butylcarbamate (IPBC)] | 79.7 ± 7.9% | 87.3 ± 1.3%
27 | Cc1nnc(NS(=O)(=O)c2ccc(N)cc2)s1 [Sulfamethizole] + CCCCNC(=O)OCC#CI [3-iodo-2-propynyl butylcarbamate (IPBC)] | 93.7 ± 8.9% | 97.3 ± 7.1%
28 | CC(C)(C)NC(=O)[C@@H]1CN(Cc2cccnc2)CCN1C[C@@H](O)C[C@@H](Cc1ccccc1)C(=O)N[C@H]1c2ccccc2C[C@H]1O [Indinavir sulfate] + CCCCNC(=O)OCC#CI [3-iodo-2-propynyl butylcarbamate (IPBC)] | 88.5 ± 3.3% | 89.78 ± 0.84%
29 | Clc1ccc(CSC(Cn2ccnc2)c2ccc(Cl)cc2Cl)cc1 (stereo not given) [Sulconazole nitrate] + CCCCNC(=O)OCC#CI [3-iodo-2-propynyl butylcarbamate (IPBC)] | 3.02 ± 0.16% | 2.41 ± 0.1%
30 | CC[C@@H](CO)NC(=O)[C@@H]1C=C2c3cccc4[nH]cc(c34)C[C@H]2N(C)C1 [Methylergometrine maleate] + CCCCNC(=O)OCC#CI [3-iodo-2-propynyl butylcarbamate (IPBC)] | 79.7 ± 4.8% | 88 ± 2%
31 | Clc1ccc(CCC(Cn2ccnc2)Sc2c(Cl)cccc2Cl)cc1 (stereo not given) [Butoconazole nitrate] + CCCCNC(=O)OCC#CI [3-iodo-2-propynyl butylcarbamate (IPBC)] | 3.18% | 2.62 ± 0.1%
32 | Clc1ccc(COC(Cn2ccnc2)c2ccc(Cl)cc2Cl)c(Cl)c1 (stereo not given) [Miconazole] + CCCCNC(=O)OCC#CI [3-iodo-2-propynyl butylcarbamate (IPBC)] | 2.8591 ± 3.6e-15% | 2.41 ± 0.1%
33 | COC(=O)C1=C(C)NC(C)=C(C(=O)OC)C1c1ccccc1[N+](=O)[O-] [Nifedipine] + CCCCNC(=O)OCC#CI [3-iodo-2-propynyl butylcarbamate (IPBC)] | 42.41 ± 0.16% | 55.48 ± 0.52%
34 | Cc1cc(/C=C/c2ccc3cc(N(C)C)ccc3[n+]2C)c(C)n1-c1ccccc1 [Pyrvinium pamoate] + CCCCNC(=O)OCC#CI [3-iodo-2-propynyl butylcarbamate (IPBC)] | 111 ± 4.5% | 111 ± 3.1%
35 | Clc1ccc(C(Cn2ccnc2)OCc2ccsc2Cl)c(Cl)c1 (stereo not given) [Tioconazole] + CCCCNC(=O)OCC#CI [3-iodo-2-propynyl butylcarbamate (IPBC)] | 3.65 ± 0.16% | 2.52%
36 | CC=CC(=O)N(CC)c1ccccc1C [Crotamiton] + CCCCNC(=O)OCC#CI [3-iodo-2-propynyl butylcarbamate (IPBC)] | 98.8 ± 5.1% | 102 ± 2.2%
37 | COc1cccc(N(C)C(=S)Oc2ccc3c(c2)CCCC3)n1 [Liranaftate] + CCCCNC(=O)OCC#CI [3-iodo-2-propynyl butylcarbamate (IPBC)] | 0% | 0%
38 | C=CCSCC1Nc2cc(Cl)c(S(N)(=O)=O)cc2S(=O)(=O)N1 (stereo not given) [Althiazide] + CCCCNC(=O)OCC#CI [3-iodo-2-propynyl butylcarbamate (IPBC)] | 98.16 ± 0.32% | 96.7 ± 0.21%
39 | Cc1c(NC(C)C)c(=O)n(-c2ccccc2)n1C [Isopyrin hydrochloride] + CCCCNC(=O)OCC#CI [3-iodo-2-propynyl butylcarbamate (IPBC)] | 87 ± 2.5% | 91.24 ± 0.63%
40 | NCc1ccccc1CC(=O)N[C@@H]1C(=O)N2C(C(=O)O)=C(CSc3nnnn3CC(=O)O)CS[C@H]12 [Ceforanide] + CCCCNC(=O)OCC#CI [3-iodo-2-propynyl butylcarbamate (IPBC)] | 92.3 ± 5.6% | 97.1 ± 2.1%
